Shown are actives, neighbours in structure and some others; about 2.8% of the full set was active somewhere.
IP6K1 inhibitor: IP6K1 kinase inhibition; activity change, % (series mostly up to about 58 µM); Q92551; IP6K1 kinase, ADP-Glo luminescence, 2 h; stronger effect = lower value; 0.81% of 140,000 active; in the data active = activity change below about -25%; also: % is scaled to controls: 0 for no effect and ±100 for the full control effect
Target sequence (Q92551 whole entry, looked up): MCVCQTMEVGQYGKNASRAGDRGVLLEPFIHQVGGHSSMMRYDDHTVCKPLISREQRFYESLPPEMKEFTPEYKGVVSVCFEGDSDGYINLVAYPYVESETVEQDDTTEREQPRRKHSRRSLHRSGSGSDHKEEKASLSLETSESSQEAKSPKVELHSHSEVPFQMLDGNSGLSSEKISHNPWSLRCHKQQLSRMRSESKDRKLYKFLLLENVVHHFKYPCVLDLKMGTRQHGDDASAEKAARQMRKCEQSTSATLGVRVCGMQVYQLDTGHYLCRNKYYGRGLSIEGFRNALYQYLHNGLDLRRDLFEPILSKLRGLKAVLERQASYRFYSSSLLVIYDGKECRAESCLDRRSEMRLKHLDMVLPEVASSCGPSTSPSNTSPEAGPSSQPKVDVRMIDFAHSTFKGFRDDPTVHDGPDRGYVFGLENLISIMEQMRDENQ
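ADP-Glo luminescence measures ADP made by human IP6K1 during a 2 h RT reaction with ATP/IP6 (mix at 1.3 mM/130 uM); top library doses 57.5 and 19.1 uM final.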
KDM5B inh: KDM5B demethylase inhibition | KDM5B demethylase, FDH-coupled NADH fluorescence (FDH is formaldehyde dehydrogenase) | Q9UGL1 | 2.6% of 220,000 active | Potency, µM (top dose mostly 57.7 µM), hits mostly inhibitors | AID 1347165; active = well fitted inhibition curve with a large enough effect; inconclusive = small, poorly fitted or top-dose-only effect; inactive = no such curve, though single readings can be large or run the other way; also: potency is read from the fitted curve at half-maximal effect; 0% is about no effect; nearly all actives have a fitted effect of over 70% in size
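Coupled FDH/NAD⁺ fluorescence readout. KDM5BΔAP 200 nM final; compound titration, 10 min RT preincubation; substrate mix 12.5 µM H3K4me3, 25 µM 2-OG, 50 µM Fe(II), 100 µM ascorbate, 0.25 mM NAD⁺, 0.25 U/mL FDH; ΔRFU over 30 min.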
Starred values were filed as active, the others as inactive; i = inactive; ? = inconclusive; / = no result shown; ! = a repeat was not active.

SMILES	IP6K1 inhibitor	KDM5B inh
CC(=O)C1=C(OC(=O)c2ccc(F)cc2)c2ccccc2S(=O)(=O)N1C(C)C	/	i
CN(C)CCCOCC1(C)COc2ccc(C(=O)Nc3ccccc3)cc2N1 (stereo unspecified)	-5.8	?
C/C(=N/Nc1ccccc1)c1ccc([N+](=O)[O-])cc1	/	i
Cc1cc(C[C@@H]2COC[C@@H]2NC(=O)c2cnn3ccccc23)on1	-1.7	28.2µM*
COc1ccc(-c2cc(C(=O)NCCc3cnc[nH]3)c3c(c2)N(C)CCO3)cn1	-21.4	28.2µM*
Cc1nn(-c2ccccc2)c2c1C(C)N(C1CCN(C(=O)c3ccccc3)CC1)C2=O (stereo unspecified)	-7.4	/
Cc1cc(C)c(CNC(=O)c2cc(-c3ccc(F)cc3)cc3ncn(C)c23)c(=O)[nH]1	-0.6	?
COCCCNc1ncnc2c1CN(C1CCCNC1)C(=O)CN2C (stereo unspecified)	-6.3	?
CCOCCn1cc(C2CCN(S(=O)(=O)c3cccc(Cl)c3C)CC2)c2ccccc21	4.1	28.2µM*
COCCn1ncc(N2CCCC(CC(=O)Nc3cc(C)ccc3OC)C2)cc1=O (stereo unspecified)	12.5	i
Cc1ncc(-c2ccc(S(=O)(=O)Nc3ccc(Br)cc3F)cc2)o1	/	i
COc1ccc(-c2nc3c(C)cccc3cc2CN2CC[C@@H](O)C2)cc1	1.7	17.8µM*
COc1ccc(C(NC(=O)c2oc3ccc(F)cc3c2C)c2nccn2C)cc1 (stereo unspecified)	/	i
COc1cc(CN2C[C@@H](CO)[C@H](NC(=O)c3ccccc3)C2)ccc1F	-9.3	i
CSCC(=O)N[C@H]1CCN2C(=O)c3cc(/C=C/c4ccccc4)ccc3NC(=O)[C@H]12	3.1	15.8µM*
CC(=O)Nc1ccc(-c2c(-c3cccc(C)c3)nn(-c3ccc(F)cc3)c2OC(C)=O)cc1	-3.5	25.1µM*
COc1ccccc1C(=O)N1CCC2(CC1)CN(c1ncccn1)CC2CO (stereo unspecified)	5.0	25.1µM*
Cc1ccccc1Nc1c2c(nc3nncn13)CCC2	-6.8	i
Cc1cc(NC(=O)C2CC2)sc1C(=O)NCc1ccc(Cl)cc1Cl	/	i
COc1ccc([S+](=O)([O-])c2nnn3c2nc(NCc2ccncc2)c2ccccc23)cc1	7.6	?
O=C(CCC1CCCN(S(=O)(=O)c2ccccc2F)C1)NCc1cccs1 (stereo unspecified)	1.6	i
O=C(CSc1nnc(-c2ccc(S(=O)(=O)N3CCCCCC3)cc2)o1)c1ccccc1	/	i
COc1cc(F)ccc1-c1cc(C(=O)NCc2c(C)cc(C)[nH]c2=O)c2c(c1)ncn2C	-1.3	?
CN(C)c1cccc(NC(=O)c2ccc3c(c2)NC(C)(COc2ccccc2)CO3)c1 (stereo unspecified)	-7.0	31.6µM*
O=c1cc(N2CCOCC2)oc2c(-c3ccc(F)c(Cl)c3)nccc12	-19.8	20µM*
SMILES	IP6K1 inhibitor	KDM5B inh
COc1ccc(-c2ccc(C(=O)NC3CC3)c(Cl)c2)nn1	-14.9	/
O=C(CSc1cn(CC(=O)N2CCCC2)c2ccccc12)Nc1cccc(C(F)(F)F)c1	/	i
COc1ccc(CNC(=O)C2CCCCN2Cc2ccc(-c3cc(F)ccc3OC)cc2)cc1OC (stereo unspecified)	-1.9	/
C[C@]1(CO)[C@H]2Cc3sc(NC(=O)c4ccc(F)cc4)nc3[C@@H](CC(=O)NC3CC3)[C@]2(C)CC[C@H]1O	12.1	i
CCc1cccc2c(C(CC(=O)NCc3ccc4c(c3)OCO4)c3ccc(OC)c(OC)c3)c[nH]c12 (stereo unspecified)	2.5	?
CN1CCc2[nH]nc(C(=O)N[C@H](c3ccccn3)C3CC(O)C3)c2C1 (stereo partly specified)	25.6	?
COc1ccc(-c2nc(-c3nnn4c3COC(c3ccc(C)cc3)C4)no2)cc1OC (stereo unspecified)	6.2	14.1µM*
COCC1CN(C)CC12CCN(Cc1ccc(OC)cc1)CC2 (stereo unspecified)	15.1	?
CN(Cc1ccc(C(F)(F)F)cc1)C(=O)C1CCCCC1	/	i
CNc1ncc(C(=O)N2CCCC(CCc3ccc(F)cc3)C2)cn1 (stereo unspecified)	17.8	20µM*
C=CCNc1nnc(SCc2ncc(-c3ccccc3)o2)s1	/	i
O=C(NCc1nnc2ccc(-c3ccccc3)nn12)c1ccc(Cl)cc1	5.2	28.2µM*
CN(Cc1ccccc1)[C@H]1C[C@H]2CCOC[C@@]2(c2ccccc2)C1	5.9	/
CCOc1ccc2nc(NC(=O)c3noc4c3COc3ccccc3-4)sc2c1	/	i
CCc1noc(-c2cccn3c(CNC(=O)Cc4ccccc4OC)nnc23)n1	12.9	?
O=C(NC1CCC(O)CC1)c1ccc(-c2ncc3cnc(-c4cccc(F)c4)cn23)cc1 (stereo unspecified)	-8.2	22.4µM*
N#Cc1ccc(CN2CCC3(CC2)CC(=O)c2ccccc2O3)cc1	-4.1	31.6µM*
COCCn1ccc2c(C3=CCOCC3)nc(-c3ccc4c(c3)CNC4=O)cc21	-4.0	11.2µM*
NC(=O)c1cccc(CN2CCC3(CC2)Cc2ccccc2N(C(=O)C2CCCC2)C3)c1	-11.0	i
COc1ccc(-c2cc(N3CCCC(NC(=O)c4c[nH]c5ccccc45)C3)n[nH]2)cc1 (stereo unspecified)	10.3	?
COc1ccc2ccccc2c1C1C(C#N)=C(N)OC2=C1C(=O)CC(C)(C)C2 (stereo unspecified)	/	i
COc1ccc(OC)c(-c2nc3c(C)cccc3cc2CN2CCCC(O)C2)c1 (stereo unspecified)	22.0	i
CC(C)(CNc1nc(-c2ccccc2)nc2ccccc12)N1CCOCC1	/	i
COc1cccc(-c2cc3c(=O)n(CCNC(=O)c4c(F)cccc4F)ccn3n2)c1	-12.4	?
CCN(C)C(=O)C(C)N1CCc2onc(C(c3ccccc3)c3ccccc3)c2C1 (stereo unspecified)	-0.2	i
SMILES	IP6K1 inhibitor	KDM5B inh
COc1ccc(C(=O)NCc2nnc3ccc(-c4ccc(Cl)cc4)nn23)c(C)c1	12.4	25.1µM*
COc1ccccc1/C=C/CN1CCn2nc(CO)cc2C1	17.6	28.2µM*
O=C(CN1CCN(C(=O)c2cc3c(s2)CN(C2CCCC2)C3)CC1)N1CCCC1	16.5	?
COC(=O)NC1CCN(Cc2ccc(-c3ccsc3)cc2)C1 (stereo unspecified)	-1.6	/
C[C@]1(CO)[C@H]2Cc3sc(-c4ccccc4)nc3[C@@H](CC(=O)N3CCOCC3)[C@]2(C)CC[C@H]1O	-7.8	?
O=C(NC1CCCN(c2nc3ncccc3o2)C1)c1ccccc1 (stereo unspecified)	-1.0	?
COc1ccc(-c2nc3cnccn3c2NCCC(=O)N2CCCC(C)C2)cc1 (stereo unspecified)	-3.4	28.2µM*
CN1CCN(c2cc(=O)c3ccnc(-c4ccnn4C)c3o2)CC1	-13.5	39.8µM*
O=C(Cn1cc(Br)c(=O)[nH]c1=O)N1CCC2(CC1)OCCO2	/	i
CCNc1ncnc2sc3c(c12)CCN(Cc1ccc[nH]1)C3	-3.0	28.2µM*
c1cnc2nc(-c3ccsc3)[nH]c2c1	6.5	31.6µM*!
O=C(NCCc1ccncc1)c1ccc(-c2nnc3ccc(NC(=O)C4CCC4)cn23)cc1	-4.8	28.2µM*
COC(=O)CNC(=O)c1nc(-c2cccnc2)c2ccccn12	10.7	i
O=C(Cn1nc2c(cc1=O)CCCCC2)N1CC=C(c2c[nH]c3ccccc23)CC1	-1.4	17.8µM*
OCC1CN(c2ccncn2)CC12CCN(Cc1ccc(F)c(F)c1)CC2 (stereo unspecified)	8.6	i
